Among the test systems are NCI-H23 lung; NCI-H226 lung; NCI-H322M lung; HOP-62 NSCLC; NCI-H460 lung; HOP-92 NSCLC; NCI-H522 lung; A549/ATCC NSCLC; 786-0 renal; COLO 205 colon; DU-145 prostate; K-562 leukemia; MALME-3M melanoma; MDA-MB-231 breast; RXF 393 renal; SF-268 CNS; SF-295 CNS; SF-539 CNS; UACC-257 melanoma; M14 melanoma.
Common to all, as to assay: NCI-60 one-dose screen, 48 h (100 = growth as untreated, 0 = no growth, -100 = all killed)
What all share (conditions): 10 µM unless noted

The panel holds about 83,000 compounds, 20% with a hit somewhere; the sample as a whole holds those more often.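 Treatment: one concentration, 48 hours, 96-well format. Scoring: percent growth, with anything below 10 considered active.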 A number with no mark means an inactive call. Active and inactive are the calls of the source.

For `O=C(/C=C/C12c3ccccc3C(c3ccccc31)C1C(=O)NC(=O)C12)c1ccco1` (stereo not given), the growth was 28.7% in the assay with NCI-H23 lung; 81.6% in the assay on NCI-H226 lung; 30.2% in the assay with NCI-H322M lung; 17.7% in the assay on HOP-62 NSCLC; 11% in the assay with NCI-H460 lung; 24% with HOP-92 NSCLC. Also, the growth in the assay with NCI-H522 lung was 17%; in the assay on A549/ATCC NSCLC, 55.4%; in the assay with 786-0 renal it was 41.1%; with COLO 205 colon it was 45.8%; with DU-145 prostate, -0.301% (active); in the assay with K-562 leukemia it was 12.9%. Besides, the growth with MALME-3M melanoma is 49.3%; in the assay with MDA-MB-231 breast, 40.3%; in the assay on RXF 393 renal, 1.72% (active); in the assay on SF-268 CNS, 28.7%; in the assay on SF-295 CNS, 41.9%; with SF-539 CNS it was 30.8%. Moreover, the values for the growth with UACC-257 melanoma and in the assay with M14 melanoma were 44.9% and 46.6%, respectively.

Regarding `CN(C)Cc1ccc(NC(=O)c2cncc(C#Cc3cnc(N)c4ncccc34)c2)cc1C(F)(F)F`, the growth was 42.1% in the assay on NCI-H23 lung; 76.7% in the assay with NCI-H226 lung; 97% in the assay on NCI-H322M lung; 79.8% in the assay on HOP-62 NSCLC; 13.3% in the assay on NCI-H460 lung; 73.9% with HOP-92 NSCLC. In addition, the growth in the assay on NCI-H522 lung is 94.6%; with A549/ATCC NSCLC, -15.4% (active); in the assay with 786-0 renal it was -73.4% (active); in the assay on COLO 205 colon, 44.6%; in the assay on DU-145 prostate, 64.1%; in the assay with K-562 leukemia, -26.1% (active). Besides, the growth in the assay on MALME-3M melanoma is -6.72% (active); with MDA-MB-231 breast, -68.6% (active); in the assay with RXF 393 renal, -49.1% (active); with SF-268 CNS, 55.9%; with SF-295 CNS, 76.4%; in the assay on SF-539 CNS, 58.4%. Besides, the values for the growth in the assay on UACC-257 melanoma and in the assay on M14 melanoma were 36.9% and -54.7% (active), respectively.

Turning to `Cc1cn(C)cn1`, the growth in the assay on NCI-H23 lung was 97.7%; in the assay on NCI-H226 lung, 108%; in the assay with NCI-H322M lung, 116%; in the assay on HOP-62 NSCLC, 111%; with NCI-H460 lung, 106%; in the assay with HOP-92 NSCLC it was 81.8%. In addition, the growth in the assay with NCI-H522 lung was 89.3%; in the assay with A549/ATCC NSCLC, 94.2%; in the assay on 786-0 renal, 97.9%; in the assay on COLO 205 colon, 125%; in the assay with DU-145 prostate it was 107%; with K-562 leukemia it was 106%. Besides, the growth was 96.1% with MALME-3M melanoma; 112% in the assay with MDA-MB-231 breast; 117% with RXF 393 renal; 106% in the assay on SF-268 CNS; 105% in the assay on SF-295 CNS; 110% with SF-539 CNS. The results for the growth with UACC-257 melanoma and with M14 melanoma were 90.2% and 103%, respectively.

For `c1ccc2cc(Cn3cc(CSc4nc5ccccc5s4)nn3)ccc2c1`, the growth was 93.2% in the assay on NCI-H23 lung; 83.8% in the assay on NCI-H226 lung; 97.6% in the assay on NCI-H322M lung; 85.7% in the assay on HOP-62 NSCLC; 106% in the assay on NCI-H460 lung; 98.7% in the assay on HOP-92 NSCLC. In addition, the growth in the assay with NCI-H522 lung is 86.9%; with A549/ATCC NSCLC, 93.4%; in the assay with 786-0 renal it was 101%; with COLO 205 colon it was 102%; in the assay with DU-145 prostate, 109%; in the assay with K-562 leukemia, 97.4%. Further, the growth with MALME-3M melanoma was 97.7%; in the assay on MDA-MB-231 breast, 89.3%; in the assay with RXF 393 renal, 98.3%; in the assay on SF-268 CNS, 95.8%; in the assay on SF-295 CNS, 96.5%; in the assay on SF-539 CNS, 95.3%. Moreover, the growth with UACC-257 melanoma was 99.9%; with M14 melanoma, 99.4%.

Take `CC/C(=C(/c1ccc(O)cc1)c1ccc(OCCN2CCCCC2)cc1)c1ccc(OC)cc1`: the growth in the assay with NCI-H23 lung is 79.2%; in the assay with NCI-H226 lung, 103%; with NCI-H322M lung, 90.2%; in the assay with HOP-62 NSCLC, 83.5%; in the assay with NCI-H460 lung, 57.4%; in the assay on HOP-92 NSCLC it was 70.2%. For the same molecule, the growth in the assay with NCI-H522 lung is 74.7%; with A549/ATCC NSCLC, 64.4%; in the assay on 786-0 renal, 57.1%; in the assay with COLO 205 colon it was -28.9% (active); in the assay with DU-145 prostate, 71.3%; in the assay with K-562 leukemia, -30.8% (active). The growth with MALME-3M melanoma is -28.3% (active); in the assay on MDA-MB-231 breast, 55.1%; with RXF 393 renal, 68.4%; in the assay with SF-268 CNS, 62.6%; with SF-295 CNS it was 86.9%; in the assay with SF-539 CNS, 86.3%. For the same molecule, the growth with UACC-257 melanoma was 81%; with M14 melanoma it was -61.2% (active).

`CCC(C)(C)c1ccc(Nc2ccc(Nc3ccc(C(C)(C)CC)cc3)cc2)cc1`: the growth with NCI-H23 lung was 83.1%; in the assay on NCI-H226 lung, 93%; with NCI-H322M lung it was 105%; in the assay on HOP-62 NSCLC, 89.3%; with NCI-H460 lung it was 99.1%; in the assay with HOP-92 NSCLC it was 51.1%. The growth is 79.9% in the assay with NCI-H522 lung; 90.4% with A549/ATCC NSCLC; 84.4% in the assay with 786-0 renal; 84.7% with COLO 205 colon; 93.8% in the assay with DU-145 prostate; 80.4% in the assay with K-562 leukemia. Besides, the growth in the assay on MALME-3M melanoma is 97.4%; in the assay with MDA-MB-231 breast it was 93.5%; with RXF 393 renal it was 83.4%; in the assay on SF-268 CNS, 98.6%; in the assay on SF-295 CNS it was 102%; in the assay with SF-539 CNS, 102%. For the same molecule, the values for the growth in the assay on UACC-257 melanoma and in the assay with M14 melanoma were 80.3% and 92.5%, respectively.

Consider `c1ccc(Cn2cc3c(c2-c2ccccc2)CCc2cnoc2-3)cc1`, for which the growth with NCI-H23 lung was 78.8%; in the assay on NCI-H226 lung it was 83.6%; in the assay with NCI-H322M lung, 95.6%; in the assay on HOP-62 NSCLC, 75.1%; in the assay on NCI-H460 lung it was 53.7%; with HOP-92 NSCLC, 65.8%. In addition, the growth in the assay on NCI-H522 lung is 56.6%; in the assay on A549/ATCC NSCLC it was 59.6%; in the assay on 786-0 renal it was 80.2%; in the assay with COLO 205 colon, 80.5%; in the assay on DU-145 prostate it was 88.3%; in the assay with K-562 leukemia, 16.2%. Further, the growth in the assay with MALME-3M melanoma is 45.8%; with MDA-MB-231 breast, 87.2%; with RXF 393 renal it was 80.6%; with SF-268 CNS, 76.6%; in the assay on SF-295 CNS, 60.4%; in the assay with SF-539 CNS it was 71.9%. For the same molecule, the growth in the assay on UACC-257 melanoma is 92.4%; in the assay with M14 melanoma, 44.1%.

Source of the values: PubChem BioAssay (NCI).
